# Experimental data: the supplement of paper PMC4683952
# Structures can show the parent of a compound that is named as a salt. Out of some 1,200 compounds screened, about 50 (4%) showed activity. Only a selection was taken, and actives are over-represented in it overall. A number with no mark means an inactive call. No stated cut-off is given here; in the data, all actives reach 1.3 or more but so do some inactives.
# Test system: Lgr5 (MarsCy1-Lgr5-EGFP, U2OS)
# Experiment: cell-surface Lgr5 expression (SCi1 fluorescence, background-subtracted) relative to WT DMSO (fold of DMSO control); higher = more Lgr5 at the plasma membrane, active = hit call of the paper
# Settings: U2OS MarsCy1-Lgr5-EGFP stable; treatment time: overnight; 16 µM; library: Johns Hopkins Clinical Compound Library
row,Structure (SMILES),cell-surface Lgr5 expression
1,OC(CCCN1CCC(O)(c2ccc(Cl)cc2)CC1)c1ccc(F)cc1 (stereo unspecified) [Haloperidol metabolite II],1.18
2,CCCCCCCCCCCCCCc1ccc(S(=O)(=O)O)cc1.OCl [Oxychlorosene],0.635
3,C[C@@H]1C[C@H]2[C@@H]3CCC4=CC(=O)C=C[C@]4(C)[C@@]3(F)[C@@H](O)C[C@]2(C)[C@@]1(O)C(=O)COP(=O)(O)O,1.26
4,C[C@H]1C[C@H]2[C@@H]3CCC4=CC(=O)C=C[C@]4(C)[C@@]3(F)[C@@H](O)C[C@]2(C)[C@@]1(O)C(=O)COP(=O)(O)O [Betamethasone sodium phosphate],1.35 (active)
5,C[C@H]1C[C@H]2[C@@H]3CCC4=CC(=O)C=C[C@]4(C)[C@@]3(Cl)[C@@H](O)C[C@]2(C)[C@@]1(O)C(=O)CO [Beclomethasone],1.36 (active)
6,C[C@@H]1C[C@H]2[C@@H]3CCC4=CC(=O)C=C[C@]4(C)[C@@]3(F)[C@@H](O)C[C@]2(C)[C@H]1C(=O)CO,1.41
7,C[C@H]1C[C@H]2[C@@H]3CCC4=CC(=O)C=C[C@]4(C)[C@@]3(F)[C@@H](O)C[C@]2(C)[C@@]1(O)C(=O)CO,1.45 (active)
8,CC(=O)OCC(=O)[C@@]1(O)[C@@H](C)C[C@H]2[C@@H]3CCC4=CC(=O)C=C[C@]4(C)[C@@]3(F)[C@@H](O)C[C@@]21C [Betamethasone 21-acetate],1.53 (active)
9,CC(=O)OCC(=O)[C@@]1(O)[C@@H](C)C[C@H]2[C@@H]3CCC4=CC(=O)C=C[C@]4(C)[C@@]3(F)[C@@H](O)C[C@@]21C,1.59 (active)
10,O=P([O-])([O-])O.[K+].[K+] [Potassium phosphate dibasic],1.09
11,O.O.O.O.O.O.[Br-].[Br-].[Sr+2] [Strontium bromide hexahydrate],0.469
12,"Nc1ccc2cc3ccc(N)cc3nc2c1 [Proflavine hemisulfate salt hydrate, powder]",1.06
13,CCCCCCCCCCCCCCCCCC(=O)[O-].CCCCCCCCCCCCCCCCCC(=O)[O-].[Zn+2] [Zinc stearate],0.658
14,C=CC[N+]1([C@H]2C[C@H]3[C@@H]4CC[C@H]5C[C@H](O)[C@@H](N6CCOCC6)C[C@]5(C)[C@H]4CC[C@]3(C)[C@H]2OC(C)=O)CCCC1 [Rocuronium bromide (Zemuron)],1.2
15,CCCCC(C)(O)C/C=C/[C@H]1[C@H](O)CC(=O)[C@@H]1CCCCCCC(=O)OC (mixture of isomers) [Misoprostol],1.07
16,O=C(Cc1cccs1)N[C@@H]1C(=O)N2C(C(=O)O)=C(/C=C/c3ccc([N+](=O)[O-])cc3[N+](=O)[O-])CS[C@H]12 [Nitrocefin],0.867
17,CCOC(C)OCC [Acetal],1.06
18,C=C1C[C@H]2[C@@H]3C=C(C)C4=CC(=O)CC[C@]4(C)[C@H]3CC[C@]2(C)[C@@]1(OC(C)=O)C(C)=O [Melengestrol acetate],1.58 (active)
19,CC(=O)O[C@]1(C(C)=O)CC[C@H]2[C@@H]3C=C(C)C4=CC(=O)CC[C@]4(C)[C@H]3CC[C@@]21C [Megestrol Acetate],1.29
20,CC(=O)O[C@]1(C(C)=O)CC[C@H]2[C@@H]3C=C(Cl)C4=CC(=O)CC[C@]4(C)[C@H]3CC[C@@]21C [Chlormadinone acetate],1.09
21,CO[C@H]1C=CO[C@@]2(C)Oc3c(C)c(O)c4c(O)c(c(C=O)c(O)c4c3C2=O)NC(=O)C(C)=CC=C[C@H](C)[C@H](O)[C@@H](C)[C@@H](O)[C@@H](C)[C@H](OC(C)=O)[C@@H]1C [3-formyl Rifamycin],1.12

row,Structure (SMILES),cell-surface Lgr5 expression
1,O=C([O-])[O-].[Ca+2] [Calcium carbonate],0.936
2,COC(=O)Nc1nc2cc([S+]([O-])c3ccccc3)ccc2[nH]1 (stereo unspecified) [Oxfendazole],1.18
3,O=[N+]([O-])c1ccc(O)cc1 [4-Nitrophenol],1.17
4,[Na+].[OH-] [Sodium hydroxide],0.75
5,COc1ccc2cc([C@H](C)C(=O)O)ccc2c1 [Naproxen (s-6-methoxy methyl 2-naphthalene acetic acid)],0.783
6,"COc1ccc(C(=O)c2ccccc2O)c(O)c1 [Dioxybenzone (2,2'-Dihydroxy-4-methoxybenzophenone)]",0.985
7,COc1ccc2cc(CCC(C)=O)ccc2c1 [Nabumetone],1.32 (active)
8,COc1ccc2cc([C@H](C)C(=O)O)ccc2c1 [Naproxen sodium],1.03
9,O=C([O-])C[NH+](CC(=O)[O-])CC(=O)[O-].O=C([O-])C[NH+](CC(=O)[O-])CC(=O)[O-].O=C([O-])C[NH+](CC(=O)[O-])CC(=O)[O-].[Na+].[Na+].[Na+].[Na+].[Na+].[Na+].[Na+].[O]=[Bi][O]C(=O)C[NH+](CC(=O)[O-])CC(=O)[O-] [Bismuth Sodium Triglycollamate (Nitrilotriacetic acid)],1.08
10,COc1ccc2[nH]c([S+]([O-])Cc3ncc(C)c(OC)c3C)nc2n1 (stereo unspecified) [Tenatoprazole],1.17
11,[I-].[Na+] [Sodium iodide],1.13
12,"C[C@@H](C1=C(CCN(C)C)Cc2ccccc21)c1ccccn1 [Dimethindene (S, +) maleate]",1.32
13,CCCCCCCCCCCCN [Dodecylamine],0.823
14,C[N+](C)(CCOc1ccccc1)Cc1ccccc1.O=C([O-])c1cc2ccccc2cc1O [Bephenium hydroxy-naphthoate],1.05
15,Cc1cc(C(C)(C)CC(C)(C)C)ccc1OCCOCC[N+](C)(C)Cc1ccccc1 [Methylbenzethonium chloride],1.67 (active)
16,CCCCCCCCCCCC[N+](C)(C)Cc1ccccc1,0.391
17,CC(=O)SCC(Cc1ccccc1)C(=O)NCC(=O)OCc1ccccc1 (stereo unspecified) [Racecadotril],1.24
18,N.O=C(O)CC(O)(CC(=O)O)C(=O)O.[Fe+3] [Ferric ammonium citrate],1.06
19,N=C(N)N [Guanidine hydrochloride],0.767
20,O.O.O.O.O.O.O.O=S(=O)([O-])[O-].[Mg+2] [Magnesium sulfate],1.04
21,C=CC1=C(C(=O)O)N2C(=O)[C@@H](NC(=O)/C(=N\O)c3csc(N)n3)[C@H]2SC1 [Cefdinir],1.06

row,Structure (SMILES),cell-surface Lgr5 expression
1,O=C(O[C@@H]1Cc2c(O)cc(O)cc2O[C@@H]1c1ccc(O)c(O)c1)c1cc(O)c(O)c(O)c1 [Epicatechin gallate (-)],1.14
2,"C[C@](N)(Cc1ccc(O)c(O)c1)C(=O)O [Methyl-DOPA (alpha-methyl-L-beta-3,4-dihydroxyphenylalanine)]",0.929
3,"N[C@@H](Cc1ccc(O)c(O)c1)C(=O)O [Levodopa (L-beta-3,4-Dihydroxyphenylananine)]",0.449
4,NCCc1ccc(O)c(O)c1 [Dopamine (3-Hydroxytyramine hydrochloride)],1.51 (active)
5,NCCc1ccc(O)c(O)c1 [3-hydroxytyramine (Dopamine)],1.43 (active)
6,CC(=O)N[C@@H](CCC(N)=O)C(=O)O [Aceglutamide (N-acetyl-L-glutamine)],1.2
7,CN1CC(O)C2=C/C(=N/NC(N)=O)C(=O)C=C21 (stereo unspecified) [Carbazochrome (Adrenochrome semicarbazone)],1.16
8,Cc1cc(N)c2ccccc2c1O [Vitamin K5 hydrochloride],0.778
9,O=P([O-])(O)O.[K+] [Potassium phosphate monobasic],1.24
10,C[C@@H]1C[C@H]2[C@@H]3C[C@H](F)C4=CC(=O)C=C[C@]4(C)[C@@]3(F)[C@@H](O)C[C@]2(C)[C@@]1(O)C(=O)COC(=O)C(C)(C)C [Flumethasone pivalate],1.37 (active)
11,C[C@@H]1C[C@H]2[C@@H]3C[C@H](F)C4=CC(=O)C=C[C@]4(C)[C@@]3(F)[C@@H](O)C[C@]2(C)[C@@]1(O)C(=O)CO [Flumethasone],1.48 (active)
12,[Ca+2].[OH-].[OH-] [Calcium hydroxide],1.1
13,O.O=C([O-])CN(CCN(CC(=O)[O-])CC(=O)[O-])CC(=O)[O-].[Ca+2].[Na+].[Na+] [Edetate calcium disodium (Calcium disodium versenate)],0.981
14,O.O=C([O-])CN(CCN(CC(=O)[O-])CC(=O)[O-])CC(=O)[O-].[Ca+2].[Na+].[Na+],1
15,Cc1cc2nc3ccc(N(C)C)cc3[s+]c2cc1N [Tolonium chloride (Toluidine blue O)],1.15
16,c1ccc(-c2ccc(C(c3ccccc3)n3ccnc3)cc2)cc1 (stereo unspecified) [Bifonazole],1.04
17,[Fe+3].[Fe+3].[O-2].[O-2].[O-2].[O-2].[Zn+2] [Calamine],0.886
18,Cc1ncc(CSSCc2cnc(C)c(O)c2CO)c(CO)c1O [Pyrithioxin],1.16
19,CN(C)CCOC(C)(c1ccccc1)c1ccc(Cl)cc1 (stereo unspecified) [Chlorphenoxamine hydrochloride],1.15
